Consider 15 molecules from PubChem BioAssay AID1457 (National Center for Advancing Translational Sciences (NCATS), 2008).

SMILES strings stand for the structures. Hit rate of the full screen: of about 210,000 compounds, about 730 (0.35%) were called active. Another 1% or so got no clear call; they are omitted. Calls follow the shape of the dose curve; as a rule, active = well fitted inhibition curve with a large enough effect; inconclusive = small, poorly fitted or top-dose-only effect; inactive = no such curve, though single readings can be large or run the other way. What follows is part of a selection rich in actives, with near analogues and random picks from the rest. Entries that show only a call come without a potency.
Potency is read from the fitted curve at half-maximal effect.

The nature of the assay: qHTS Assay for Identifying the Cell-Membrane Permeable IMPase Inhibitors: Potentiation with Lithium.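 Also: IP1 builds up when IMPase is blocked and the TR-FRET signal falls; nearly all actives have a fitted effect of over 50% in size.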 The note with it: CHO-M1 cells, IP1 TR-FRET (IP-One), carbachol + lithium; series mostly up to 59.4 µM. The text has this: NIH Chemical Genomics Center [NCGC]
NIH Molecular Libraries Probe Production centers Network [MLPCN]
Assay Submitter (PI): Wei Zheng
Lithium has been widely used for the treatment of bipolar disorder. But lithium has a narrow therapeutic index and it can cause side effects such as thirst, weight gain, tremor, polyuria and memory problems. Although the mechanism for lithium action in treatment of bipolar disorder is still not fully understood, inhibition of inositol monophosphatase (IMPase) and the subsequent depletion of the inositol pool in living cells have been implicated as the primary therapeutic benefit of lithium therapy. Therefore, a selective IMPase inhibitor with reduced side effects might be a good drug candidate to replace lithium for the treatment of bipolar disorder. Several IMPase inhibitors have been discovered previously. However, they are not suitable for therapeutic use because of their poor cell membrane penetrability or oral bioavailability; the development of new cell-permeable IMPase inhibitors is needed.
IMPase catalyzes the hydrolysis of inositol-1-phosphate (IP1) to release free inositol. Binding of an agonist to a Gq coupled GPCR results in the activation of PLC, which hydrolyzes the PIP2 to form inositol-1,4,5-trisphosphate (IP3) and diacyl glycerol (DAG). While DAG activates protein kinase C (PKC), IP3 triggers the elevation of intracellular free Ca2+. The IP3 is very rapidly inactivated by hydrolysis to IP2, IP1 and then inositol by a series of enzymes including IMPase. Free inositols are used for synthesis of PI and thus start another inositol cycle.
To identify new cell-permeable IMPase inhibitors, we developed a cell-based IMPase assay in which the cytosolic IP1 is measured by a time-resolved fluorescence resonance energy transfer (TR-FRET) assay. In this assay, an IP1 specific antibody is used to detect the labeled IP1 tracer. When the cell lysate contains the elevated IP1 due to the inhibition of IMPase, the TR-FRET between the labeled antibody and IP1 tracer is disrupted resulting in a reduction in the total signal. Since the TR-FRET is used, this cell-based assay is a homogenous assay without cell wash and medium change that is suitable for assay miniaturization and HTS. In this particular assay, a small amount of lithium is added to potentiate the response of weak activators.
NCGC Assay Protocol Summary:
A Chinese hamster ovary (CHO) cell line stably expressing the M1 receptor (CHO-M1) was obtained from ATCC and maintained in F-12 Kaighn's media (Invitrogen, Carlsbad, CA) supplemented with 10 % FBS, 100 units/ml penicillin, 100 ug/ml streptomycin and 250 ug/ml geneticin at 37C, 5% CO2 in a humidified atmosphere. Before the assay, aliquots of cells were frozen and stored at -135C. The assay was performed in 1536-well format. Data are reported for both the ratio of the two emission wavelengths, and also for the component 'donor' channel, Em2=620. […] AC50 values were determined from concentration-response data modeled with the standard Hill equation.
(1) Frozen CHO-M1 cells were thaw, washed once with fresh media and resuspended in F12K media containing 10% FBS, 100 units/ml penicillin and 100 ug/ml streptomycin. Cells were plated at 4ul/well (2000 cells) in white, tissue culture treated 1536-well plates, and then cultured at 37C, 5 % CO2 for 16 to 30 hours.
(2) Add 23 nl/well of compound in DMSO solution. The final titration for each compound was between 0.6 nM and 46 uM.
(4) Incubation at 37C, 5 % CO2 for 30 min.
(5) Add 1 ul/well of d2-conjugated IP1 (d2-IP1) and 1 ul/well of Eu+ cryptate conjugated anti-IP1 antibody (Eu+-Ab) prepared in the cell lysis buffer, both from the IP-One kit (Cisbio, MA).
(6) Incubate at room temperature for 10 minutes.
(7) Detect the assay plate (Ex = 320, Em1 =665 and Em2 620) in a ViewLux plate reader.
In general terms: qHTS replaces the single test concentration by a dilution series.
Regarding `CN(C)[C@@H]1C(=O)C(C(N)=O)=C(O)[C@@]2(O)C(=O)C3=C(O)c4c(O)cccc4[C@@](C)(O)C3CC12` (stereo not given in full), the Potency is 8.91 µM (active).

As to `CN(C)C1C(=O)C(C(N)=O)=C(O)[C@@]2(O)C(=O)C3=C(O)c4c(O)cccc4[C@@](C)(O)C3C[C@@H]12` (stereo not given in full), the Potency was 10 µM (active).

Take `O=C(CN1CCN(S(=O)(=O)c2ccc3ccccc3c2)CC1)NC(=O)NC1CCCCC1`: the Potency entry is “inactive”.

As for `CCC(=O)CC(c1ccc([N+](=O)[O-])cc1)c1c(O)c2ccccc2oc1=O` (stereo not given), the Potency result was “inactive”.

On to `COc1cc(C(c2c(O)c3ccccc3oc2=O)c2c(C)n(C)n(-c3ccccc3)c2=O)ccc1O` (stereo not given), for which the Potency result is “inactive”.

Take `CC[N+](C)(CC)CCC[n+]1c(-c2ccccc2)c2cc(N)ccc2c2ccc(N)cc21`: the Potency result is “inactive”.

Regarding `c1ccc(Cc2nn3c(Cn4cnc5ccccc54)nnc3s2)cc1`, the Potency entry is “inactive”.

Regarding `O=C(O)C(=O)Cc1ccc2c(c1)OCO2`, the Potency entry is “inactive”.

As for `Clc1ccccc1`, the Potency entry was “inactive”.

For the molecule `O=c1oc2ccccc2c(O)c1C(c1ccccc1O)c1c(O)c2ccccc2oc1=O`, the Potency was 10 µM (active).

Turning to `O=P(O)(O)C(O)c1ccc2ccccc2c1` (stereo not given), the Potency entry is “inactive”.

For `CC[C@@](O)(C(=O)O)c1cc2n(c(=O)c1CO)Cc1cc3ccccc3nc1-2`, the Potency result is “inactive”.

For `CC(C)(c1ccccc1)c1ccc(O)cc1`, the Potency result is “inactive”.

For `CC(=O)c1c(O)c(C)c(O)c(Cc2c(O)c3c(c(C(=O)/C=C\c4ccccc4)c2O)OC(C)(C)C=C3)c1O`, the Potency result is “inactive”.

For `c1ccc(N2CC[C@@]3(CCCNC3)C2)nc1`, the Potency result was “inactive”.
